Experimental data reported in PubChem BioAssay AID602270 (The Scripps Research Institute Molecular Screening Center, 2012).
The other results are listed elsewhere or left out. Activity calls are given as the source filed them. Cut-off read from the data, not from the text of the source: active = activation above about 4%; inactive = the rest.

System: Methionine sulfoxide reductase A (Bos taurus)
Assay: methionine sulfoxide reductase A activation – biochemical, absorbance, bovine, HTS, confirmation (AID 602270);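 note: enzyme coupled to thioredoxin and thioredoxin reductase with NADPH; 0% = vehicle wells and 100% = reference activator wells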
Conditions: purified bovine MsrA, absorbance read-out; at 10.6 µM; stronger effect = higher value

Row | SMILES | activation
1 | NC1=CC(=O)C(=O)c2cccnc21 | 5.78% (active)
2 | Cc1ccc(S(=O)(=O)n2nc(OC(=O)C(C)(C)C)cc2N)cc1 | -1.8% (inactive)
3 | COc1ccc([C@H]2CC(=O)C=C(/C=C/c3ccccc3)C2)cc1 | -2.68% (inactive)
4 | CC(=O)NC(Cc1c[nH]c2ccccc12)C(=O)O (configuration not stated) | -0.4% (inactive)
5 | CCc1ccc(NC(=O)CSc2nnc(-c3cnccn3)n2Cc2ccco2)cc1 | -1.98% (inactive)
6 | COc1ccccc1-n1cn[nH]c1=S | -0.06% (inactive)
7 | O=C(O)C1CCCCC1C(=O)Nc1ccc(Cl)cc1 (configuration not stated) | -0.71% (inactive)
8 | CCCCNC(=O)OC(C)CNC(=O)OC (configuration not stated) | -2.15% (inactive)
9 | CCOc1cccc(-n2nnnc2-c2ccc(OC)cc2)c1 | -1.06% (inactive)
10 | O=C1C(Sc2cccc(F)c2)=C[C@@]2(O)CC[C@@H](O)[C@]1(Sc1cccc(F)c1)[C@H]2O | -4.14% (inactive)
11 | CN(C)S(=O)(=O)c1ccc(NC(=O)COC(=O)c2n[nH]c3ccccc23)cc1 | 1.95% (inactive)
12 | S=c1[nH]nc(NCCc2ccccc2)s1 | 7.45% (active)
13 | Cc1ccc(C)c(NC(=O)CSc2nnc(Cc3cccn3C)n2-c2ccc(F)cc2)c1 | 2.75% (inactive)
14 | COc1ccc(C(CNC(=O)c2cc3c(s2)CCCC3)N2CCOCC2)cc1 (configuration not stated) | 0.61% (inactive)
15 | O=C(O)/C=C/c1cn(Cc2ccccc2)nc1-c1cccs1 | -1.62% (inactive)
16 | CCCN(CC(=O)Nc1ccccc1C)C(=O)c1ccc2[nH]c3c(c2c1)CC(C)CC3 (configuration not stated) | 2.07% (inactive)
17 | COc1cc(NC(=O)COC(=O)c2ccc([N+](=O)[O-])s2)cc(OC)c1OC | 4.75% (active)
